Screening data from PubChem BioAssay.
This is a sample that favours compounds with a hit; in the whole collection about 9.5% have one here.
Pf growth 48h – P. falciparum growth inhibition at 48 hours (one generation). P. falciparum luciferase growth in erythrocytes, 48 h. AID 504832. 5.9% of 310,000 active. Potency, µM (highest dose often 28.7 µM), without a hit: at the highest dose activity change, negative = inhibition, usual class: inhibitors; active = well fitted inhibition curve with a large enough effect; inconclusive = small, poorly fitted or top-dose-only effect, or another doubt; inactive = no such curve, though single readings can be large or run the other way; also: % is scaled to controls: 0 for no effect and ±100 for the full control effect
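Firefly luciferase activity from engineered P. falciparum reports growth; inhibitors lower the luminescent signal. Cultures contained 2% hematocrit erythrocytes at 0.1% final parasitemia.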
Pf growth 96h – inhibits malaria parasite growth, 96 h; P. falciparum luciferase reporter growth, 96 h; Potency, µM (titrated, usually from 28.7 µM), for inactives: at the top dose activity change, negative = inhibition, most hits filed as inhibitors; 6.9% of 320,000 active; AID 504834; active = well fitted inhibition curve with a large enough effect; inconclusive = small, poorly fitted or top-dose-only effect, or another doubt; inactive = no such curve, though single readings can be large or run the other way; also: % is scaled to controls: 0 for no effect and ±100 for the full control effect
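Infected RBCs, 2% Hct / 0.05% parasitemia final; luciferase-reporter P. falciparum; cpd 96 h, 37 C, 5% CO2; luciferase detection reagent; luminescence.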
NS1 inh – blocks influenza NS1 protein function. Potency, µM (highest dose often 46.1 µM), inactives show at the highest dose activity, positive = more growth. 0.4% of 270,000 active; also: actives are rising curves; nearly all actives have a fitted effect of over 50% in size
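S. cerevisiae expressing influenza A NS1, grown in glucose, washed, then diluted 1:100 into pH 6.0 -URA galactose medium with 23 nl compound. Growth recovery read as OD600; NS1-free strain serves as control.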
RE007 growth inh – less growth of the S. pombe RE007 Vpr strain; AID 651644; S. pombe RE007 Vpr strain, BacTiter-Glo ATP luminescence, 24 h; 0.21% of 360,000 active; Potency, µM (series often up to 92.2 µM), inactives show at the highest dose activity change, negative = less growth, hits mostly inhibitors; active = well fitted falling curve with a large enough effect; inconclusive = small, poorly fitted or top-dose-only effect; inactive = no such curve, though single readings can be large or run the other way; also: % is scaled to controls: 0 for no effect and ±100 for the full control effect; nearly all actives have a fitted effect of over 50% in size
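Fission yeast strain RE007, carrying one chromosomally integrated HIV-1 vpr copy, was seeded at OD 0.01 in PMG+AL medium with 23 nL pinned compound. After 24 h at 30 °C and 99% humidity, viability was read by BacTiter-Glo luminescence.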
SARS PLP yeast – SARS-CoV PLP inhibition in yeast; Potency, µM (top dose mostly 32.9 µM), inactives show top-dose activity, positive = growth rescue, hits mostly activators; AID 485353; S. cerevisiae expressing SARS-CoV PLpro, growth rescue; 0.19% of 330,000 active; also: 0% is about no effect; nearly all actives have a fitted effect of over 55% in size
The depositor's hits bear a star. Unless noted, calls follow the shape of the full dose curve. Potency is read from the fitted curve at half-maximal effect.

How did Cc1c(NS(=O)(=O)c2cc(C(=O)N(C)Cc3ccccc3)ccc2Cl)c(=O)n(-c2ccccc2)n1C do in these assays?
RE007 growth inh: -3%; SARS PLP yeast: -10%

How did CC(C)c1ccc(CN(C(=O)C2COc3ccccc3O2)C2CCS(=O)(=O)C2)cc1 (configuration not stated) do in these assays?
Pf growth 48h: inconclusive; Pf growth 96h: inconclusive; NS1 inh: -106%; RE007 growth inh: 16%; SARS PLP yeast: -21%

Results for CCOc1ccc(C2/C(=C(/O)c3ccc(S(=O)(=O)N4CCCCC4)cc3)C(=O)C(=O)N2CCCOC)cc1OC (configuration not stated) ?
Pf growth 48h: inconclusive; Pf growth 96h: 3.7µM*; NS1 inh: 10%; RE007 growth inh: -3%; SARS PLP yeast: -3%

What do the screens show for `CCOC(=O)c1cnn(-c2ccccc2)c1-n1cccc1C(=O)C(=O)Nc1ccccc1C(F)(F)F`?
Pf growth 48h: 13µM*; Pf growth 96h: 15µM*; NS1 inh: 12%; RE007 growth inh: 9%; SARS PLP yeast: -9%

Results for CCOC(=O)c1c(NC(=O)C2=C(C)NC(=S)NC2c2ccc(C)cc2)sc(C)c1C (configuration not stated) ?
Pf growth 48h: 12µM*; Pf growth 96h: inconclusive; NS1 inh: 0%; RE007 growth inh: 6%; SARS PLP yeast: 11%

How did COc1ccc(NS(=O)(=O)c2cc(NC(=O)[C@@H](NC(=O)c3ccccc3)C(C)C)ccc2C)cc1 do in these assays?
Pf growth 48h: 9.3µM*; Pf growth 96h: 9.3µM*; NS1 inh: inconclusive; RE007 growth inh: 5%; SARS PLP yeast: 10%

Results for FC(F)(F)c1ccccc1N1CC1c1ccncc1 (configuration not stated) ?
Pf growth 96h: 2%; NS1 inh: 1%; RE007 growth inh: 7%; SARS PLP yeast: -2%

How did O=C(Oc1ccc(S(=O)(=O)F)cc1F)c1ccccc1Cl do in these assays?
NS1 inh: -16%

What do the screens show for `Cc1ncoc1C(=O)N1CCc2c([nH]c3ccccc23)C1C1CCCCC1` (configuration not stated)?
Pf growth 48h: 15µM*; Pf growth 96h: inconclusive; NS1 inh: 1%; RE007 growth inh: -1%; SARS PLP yeast: 0%

Results for COc1ccc(CCNC(=O)c2c(C)nn(-c3ccccc3)c2Cl)cc1OC ?
Pf growth 48h: -10%; Pf growth 96h: -20%; NS1 inh: -5%; RE007 growth inh: 6%; SARS PLP yeast: -1%

What do the screens show for `C[N+](C)(C)CCN(Cc1ccc(Cl)cc1)c1ccccn1`?
Pf growth 48h: 6.6µM*; Pf growth 96h: 2.3µM*; NS1 inh: 19%; RE007 growth inh: -10%; SARS PLP yeast: 5%

How did O=S(=O)(c1ccc(OCC(O)CNCc2ccco2)c(Cl)c1)N1CCOCC1 (configuration not stated) do in these assays?
Pf growth 48h: 8.3µM*; Pf growth 96h: inconclusive; NS1 inh: 13%; RE007 growth inh: 6%; SARS PLP yeast: 4%

How did Cc1cc(Cl)ccc1NC(=S)N(CCCN1CCOCC1)Cc1cccs1 do in these assays?
Pf growth 48h: inconclusive; Pf growth 96h: 12µM*; NS1 inh: -1%; RE007 growth inh: -6%; SARS PLP yeast: 8%

How did COc1ncccc1-c1cc2nc(NCCCN(C)C)n(C)c(=O)c2s1 do in these assays?
RE007 growth inh: -16%

How did C[N+]1=C2CCCCCN2C(O)(c2ccccc2)C1 (configuration not stated) do in these assays?
Pf growth 48h: 16%; Pf growth 96h: 8.3µM*; NS1 inh: -1%; RE007 growth inh: 6%; SARS PLP yeast: 2%

How did Cc1ccc(-n2c(SCC(=O)NC3CCS(=O)(=O)C3)nc3ccccc3c2=O)cc1 (configuration not stated) do in these assays?
Pf growth 48h: 56%; Pf growth 96h: -14%; NS1 inh: -2%; RE007 growth inh: -2%; SARS PLP yeast: -6%

Results for Cc1cc(N/N=C/c2cccc(Cl)c2)nc(NCc2ccccc2)n1 ?
Pf growth 48h: 0.83µM*; Pf growth 96h: inconclusive; NS1 inh: -17%; RE007 growth inh: -7%; SARS PLP yeast: -31%

Results for COc1ccc2oc(C(=O)OCc3c(C)noc3C)c(C)c2c1 ?
Pf growth 48h: -16%; Pf growth 96h: -1%; NS1 inh: -3%; RE007 growth inh: -5%; SARS PLP yeast: 0%

How did O=C(O)C1=C(CSc2nnnn2CS(=O)(=O)O)CS[C@@H]2[C@H](NC(=O)[C@H](O)c3ccccc3)C(=O)N12 do in these assays?
Pf growth 48h: -9%; Pf growth 96h: 4%

Results for Cc1ccc(NC(=O)N2CCN(c3ncccc3C(F)(F)F)CC2)cc1 ?
Pf growth 48h: 8.3µM*; Pf growth 96h: 13µM*; NS1 inh: -5%; RE007 growth inh: 22%; SARS PLP yeast: 0%

Results for CCCC[N+]12CCC(CC1)C(C(O)(c1ccccc1)c1ccccc1)C2 (configuration not stated) ?
Pf growth 48h: inconclusive; Pf growth 96h: 10µM*; NS1 inh: 0%; RE007 growth inh: -2%; SARS PLP yeast: -2%

What do the screens show for `COc1ccc(NC(=O)C2CCCN2c2ccc(OC)c(OC)c2)cc1OC` (configuration not stated)?
Pf growth 48h: 10µM*; Pf growth 96h: 1%; NS1 inh: -2%; RE007 growth inh: -12%; SARS PLP yeast: 3%

Results for NC(=O)N/N=C/c1sc(N2CCCCC2)nc1-c1cccs1 ?
RE007 growth inh: -28%

What do the screens show for `COC1CCCCC1Nc1cc(C)cc(C)c1` (configuration not stated)?
Pf growth 96h: 13µM*; NS1 inh: 1%; RE007 growth inh: -17%; SARS PLP yeast: 1%

What do the screens show for `N#Cc1ccc(C23CC4(C2)[C@H](CN(CC2CCCCC2)[C@@H]4c2ccccc2)C3c2ccc(C(F)(F)F)cc2)cc1` (some centres not stated)?
Pf growth 48h: 10µM*; Pf growth 96h: inconclusive; NS1 inh: 13%; SARS PLP yeast: -5%

How did CC(C)N(Cc1ccccc1)S(=O)(=O)c1n[nH]c(C(C)(C)C)n1 do in these assays?
NS1 inh: -3%

Results for Cc1nnsc1C(=O)Nc1ccc(Cl)cc1Cl ?
Pf growth 48h: 4%; Pf growth 96h: 0%; NS1 inh: -6%; RE007 growth inh: -10%; SARS PLP yeast: -5%

What do the screens show for `Cc1ncoc1C(=O)N1CCc2c([nH]c3ccccc23)C1C(C)(C)C` (configuration not stated)?
Pf growth 48h: inconclusive; Pf growth 96h: inconclusive; NS1 inh: -1%; RE007 growth inh: 1%; SARS PLP yeast: 0%

What do the screens show for `COc1ccc(C(CNC(=O)c2ccc(-c3ccccc3Cl)o2)N2CCOCC2)cc1` (configuration not stated)?
Pf growth 48h: 15µM*; Pf growth 96h: inconclusive; RE007 growth inh: -4%; SARS PLP yeast: 0%

What do the screens show for `Cc1noc(C)c1-c1nnc(-c2ccc(OC(F)(F)F)cc2)o1`?
Pf growth 48h: 51%; Pf growth 96h: 96%; NS1 inh: 0%; RE007 growth inh: 1%; SARS PLP yeast: 1%
